# PubChem BioAssay (NCATS)
# Unmarked numbers belong to inactive results. Results filed as inconclusive are left out. Activity calls are given as the source filed them. The call rests on the fitted dose curve; in most records, active means well fitted curve in the direction sought with a large enough effect; inconclusive means small, poorly fitted or top-dose-only effect, or another doubt; inactive means no such curve, though single readings can be large; an effect the other way counts as inactive or inconclusive.
# Test: Confirmation and Secondary Assay for Modulators of Hemoglobin Beta Chain Splicing at IVS2 654 locus (AID 910);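 further: HeLa cells stably carrying EGFP split by mutant beta-globin IVS2-654 intron; % of control where 0% means no effect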
# Conditions: HeLa EGFP-654 splicing reporter, GFP fluorescence, 48 h; series mostly up to 46.1 µM; activation (splicing correction): at the top concentration
# Method in brief: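 HeLa cells stably expressing EGFP interrupted by β-globin IVS2-654 intron, seeded overnight in Opti-MEM/2% FCS, then treated 2 days at 37 °C. Restored splicing read as total peak GFP intensity per well by laser scanning cytometry (488 nm excitation, 500–520 nm emission); 500 nM antisense PNA as control.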
row,Compound,activation (splicing correction) [%]
1,CCN(CC)CCOC(=O)C(c1ccccc1)C1CCCCC1 (stereo not given),-0.585
2,Cc1c(C(N)=O)cc([N+](=O)[O-])cc1[N+](=O)[O-],5.43
3,CCCCOc1ccc(OCCCN2CCOCC2)cc1,-5.22
4,CNCCC=C1c2ccccc2CCc2ccccc21,0.703
5,CCN(CCCCOC(=O)c1ccc(OC)c(OC)c1)C(C)Cc1ccc(OC)cc1 (stereo not given),-0.421
6,CC(CCc1ccccc1)NCC(O)c1ccc(O)c(C(N)=O)c1 (stereo not given),2.55
7,CO/N=C1\CN(c2nc3c(cc2F)c(=O)c(C(=O)O)cn3C2CC2)CC1CN (stereo not given),4.08
8,CN(C(=O)CN(CCO)CC(=O)N(C)C(C)(C)Cc1ccccc1)C(C)(C)Cc1ccccc1,2.84
9,O=C(OCC(O)CO)c1ccccc1Nc1ccnc2cc(Cl)ccc12 (stereo not given),-6.17
10,Oc1c(I)cc(I)c2cccnc12,-6.35
11,OC(CCN1CCCCC1)(c1ccccc1)c1ccccc1,-4.4
12,CCCCc1nc(Cl)c(CO)n1Cc1ccc(-c2ccccc2-c2nn[nH]n2)cc1,6.25

# Test: qHTS Assay for Identification of Small Molecule Agonists for Thrombopoietin (TPO) Signaling Pathway (AID 917); further: on the % scale 0 is the no-effect control and ±100 the full control effect
# Conditions: TPO signaling pathway reporter cells, agonist qHTS, stimulated with TPO at its EC50; series mostly up to 38.5 µM; activity, positive = activation: at the top concentration
# Method in brief: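 Murine Ba/F3 cells stably expressing human TPO receptor and a Glycoprotein IIb promoter–luciferase reporter were IL-3-starved overnight, then treated with compounds plus TPO (26 pM final, its EC50) for 24 hrs at 37 C; luminescence was read.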
row,Compound,"activity, positive = activation [%]"
1,Nc1cc(Cl)c(NC2=NCCN2)c(Cl)c1,-6.28
2,CN1[C@@H]2CC[C@H]1CC(OC(=O)c1c[nH]c3ccccc13)C2 (stereo not given in full),-0.71
3,C[C@]12CC[C@@H]3c4ccc(O)cc4CC[C@H]3[C@@H]1CC[C@@H]2O,-12.7
4,Oc1cc(O)c2c(c1)O[C@H](c1ccc(O)c(O)c1)[C@H](O)C2,-23.6
5,C[C@@H]1C(=O)NC2=Nc3cccc(Cl)c3CN21,-15.7
6,N[C@@H](Cc1cnc[nH]1)C(=O)O,-11.4
7,CN1CCC[C@@H]1c1cccnc1,12.2
8,O=C1CCC(c2ccc(-n3ccnc3)cc2)=NN1,-15

# Test: Cell Viability - LYMP2-001 (AID 921); further: nearly all actives have a fitted effect of over 70% in size; further: potency means the concentration at half of the fitted maximal effect;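 on activity change, negative = cytotoxic: 0% = DMSO only and full inhibition = tetraoctylammonium bromide control wells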
# Conditions: LYMP2-001 lymphoblastoid cell viability; series mostly up to 92.2 µM; activity change, negative = cytotoxic: at the top concentration
# Method in brief: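 Human lymphoblastoid cells (Coriell), 2500 per well, were preincubated 5 hr at 37 C, then exposed to compounds in complete medium for 24 hr at 37 C. Cellular ATP was read by CellTiter-Glo luminescence; AC50 from Hill fits of concentration-response data.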
Compound,Potency,"activity change, negative = cytotoxic [%]"
CC(=O)O[C@]1(C(C)=O)CC[C@H]2[C@@H]3C[C@H](C)C4=CC(=O)CC[C@]4(C)[C@H]3CC[C@@]21C,31600 nM (active),–
CC(O)C(=O)O (stereo not given),–,0.959
COc1cccc2c1C(=O)c1c(O)c3c(c(O)c1C2=O)C[C@@](O)(C(=O)CO)C[C@@H]3O[C@H]1C[C@H](N)[C@H](O)[C@H](C)O1,501 nM (active),–
O=C(O)CCCCC(=O)O,–,9.64
COc1cccc2c1C(=O)c1c(O)c3c(c(O)c1C2=O)C[C@@](O)(C(C)=O)C[C@@H]3O[C@H]1C[C@H](N)[C@H](O)[C@H](C)O1,1580 nM (active),–
